According to PubChem BioAssay (NCATS):
Inconclusive results are not listed. The source made the active and inactive calls. The call rests on the fitted dose curve; in most records, active means well fitted inhibition curve with a large enough effect; inconclusive means small, poorly fitted or top-dose-only effect; inactive means flat fitted curve, though single readings scatter.

Experiments:
Assay in all cases: qHTS profiling for inhibitors of Plasmodium falciparum proliferation (AID 504749); further: nearly all actives have a fitted effect of over 60% in size
Details in all cases: P. falciparum in erythrocytes, SYBR Green DNA, 72 h; series mostly up to 28.7 µM
[1] = tested on: 3D7
Procedure, shortened: (§1)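 Three-day growth assay of blood-stage parasites in erythrocytes (0.3% parasitemia, 2.5% hematocrit) at 37 C, 5% CO2, quantified by SYBR Green DNA staining after overnight detergent lysis.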

[2] = tested on: AA1029
Procedure, shortened: as §1

[3] = tested on: AS120
Procedure, shortened: as §1

[4] = tested on: ATS189
Procedure, shortened: as §1

[5] = tested on: ATS95
Procedure, shortened: as §1

[6] = tested on: C2A
Procedure, shortened: as §1

[7] = tested on: CP185
Procedure, shortened: as §1

[8] = tested on: CP191
Procedure, shortened: as §1

[9] = tested on: CP192
Procedure, shortened: as §1

[10] = tested on: CP194
Procedure, shortened: as §1

[11] = tested on: CP201
Procedure, shortened: as §1

[12] = tested on: CP211
Procedure, shortened: as §1

[13] = tested on: CP215
Procedure, shortened: as §1

[14] = tested on: CP217
Procedure, shortened: as §1

[15] = tested on: CP237
Procedure, shortened: as §1

[16] = tested on: CP238
Procedure, shortened: as §1

[17] = tested on: CP247
Procedure, shortened: as §1

[18] = tested on: CP250
Procedure, shortened: as §1

[19] = tested on: 7G8
Procedure, shortened: as §1

[20] = tested on: CP203
Procedure, shortened: as §1

Measured: Potency
Potency means the concentration at half of the fitted maximal effect.

CC1(C)C(C=C(Cl)Cl)C1C(=O)OCc1cccc(Oc2ccccc2)c1 (centres undefined)
not listed: [19] | [20]
inactive: all other assays above

O=S(=O)(O)c1cc(O)c2c(N=Nc3ccc(Nc4ccccc4)c4c(S(=O)(=O)O)cccc34)cc(S(=O)(=O)O)cc2c1
inactive: [1] | [2] | [4] | [5] | [6] | [15] | [16]

O=C(Nc1ccc(Br)cc1)c1cc(Br)c(Br)s1
inactive: [18]
active: [19] 10 µM | [20] 16.9 µM

C[C@H]1C[C@H]2[C@@H]3CCC4=CC(=O)C=C[C@]4(C)[C@@]3(F)[C@@H](O)C[C@]2(C)[C@@]1(O)C(=O)CO
not listed: [19] | [20]
inactive: all other assays above

O=C(Nc1cccc(C(F)(F)F)c1)c1cc(Br)cc(Br)c1O
active: [19] 6.31 µM | [3] 12.6 µM | [20] 15.1 µM | [12] 12 µM | [13] 12 µM | [14] 8.91 µM | [17] 8.91 µM

CN1C(=O)CN2CCc3ccccc3C2c2cc(Cl)ccc21 (centres undefined)
active: [19] 12.6 µM
not listed: [3] | [14] | [15]
inactive: all other assays above

CC(Cc1ccc(O)c(O)c1)C(C)Cc1ccc(O)c(O)c1 (centres undefined)
active: [19] 8.91 µM
not listed: [3] | [13] | [15] | [20]
inactive: all other assays above

CCCCCCOc1ccc(C(=N)N(CCCC)CCCC)c2ccccc12
active: [1] 5.01 µM | [19] 4.47 µM | [4] 10 µM | [6] 11.2 µM | [7] 10 µM | [8] 4.47 µM | [9] 19 µM | [11] 16.9 µM | [14] 7.94 µM | [15] 11.2 µM | [17] 10 µM | [18] 8.91 µM

CC(=O)Oc1cc(C)c(OC(C)=O)c2ccccc12
active: [1] 8.91 µM | [19] 5.01 µM | [3] 10 µM | [6] 11.2 µM | [9] 10.7 µM | [18] 7.94 µM

CCOc1ccc2c(c1)C(C)=CC(C)(C)N2
not listed: [1] | [13]
inactive: all other assays above

CCCCC(=O)O[C@]1(C(=O)CO)[C@H](C)C[C@H]2[C@@H]3CCC4=CC(=O)C=C[C@]4(C)[C@@]3(F)[C@@H](O)C[C@@]21C
active: [19] 8.91 µM
not listed: [1] | [3] | [20]
inactive: all other assays above

COc1cc(-c2ccc(-[n+]3nc(-c4ccccc4)nn3-c3ccc([N+](=O)[O-])cc3)c(OC)c2)ccc1-[n+]1nc(-c2ccccc2)nn1-c1ccc([N+](=O)[O-])cc1
active: [1] 11.2 µM | [19] 11.2 µM | [2] 11.2 µM | [6] 11.2 µM | [7] 10 µM | [8] 11.2 µM | [9] 19 µM | [11] 16.9 µM | [12] 13.5 µM | [17] 11.2 µM

Cc1c(C)c2c(c(C)c1O)CC[C@@](C)(CCC[C@@H](C)CCC[C@@H](C)CCCC(C)C)O2
not listed: [3] | [20]
inactive: all other assays above

COC(=O)[C@H]1[C@H]2CC3c4[nH]c5ccccc5c4CCN3C[C@@H]2CC[C@@H]1O (some centres undefined)
not listed: [1] | [9] | [10] | [11] | [12] | [13] | [20]
inactive: all other assays above

CC(C)N=c1cc2n(-c3ccc(Cl)cc3)c3ccccc3nc-2cc1Nc1ccc(Cl)cc1
active: [19] 3.98 µM
not listed: [1] | [9] | [15] | [20]
inactive: all other assays above

CN(C)CCCN1c2ccccc2C(C)(C)c2ccccc21
active: [5] 8.91 µM
inactive: [1] | [6] | [7] | [9] | [11] | [12] | [13] | [14]

CC1=C(/C=C/C(C)=C/C=C/C(C)=C/CO)C(C)(C)CCC1
active: [19] 10 µM | [14] 10 µM
inactive: [9] | [10] | [11] | [12]

CCCCC(CC)COC(=O)CC(C(=O)OCC(CC)CCCC)S(=O)(=O)O (centres undefined)
inactive: [9] | [10] | [11] | [12] | [13]

O=CCCCC=O
active: [19] 10 µM
not listed: [4]
inactive: all other assays above

O=C(O)c1cc(=O)c2c3nc4ccccc4oc-3cc(=O)c2[nH]1
active: [1] 14.1 µM | [19] 1.26 µM | [15] 2.82 µM
not listed: [3]
inactive: all other assays above

CCN(CC)CCOc1ccc(-c2nc3cc(Cl)ccc3s2)cc1
active: [19] 11.2 µM
not listed: [1] | [2] | [5] | [6] | [8] | [15] | [17]
inactive: all other assays above

C#C[C@]1(O)CC[C@H]2[C@@H]3CCC4=CCCC[C@@H]4[C@H]3C(=C)C[C@@]21CC
inactive: [19] | [6] | [9] | [10] | [11] | [12] | [13] | [15]
active: [8] 10 µM

Clc1cc(Cl)c(OCC#CI)cc1Cl
inactive: [9]
active: [1] 11.2 µM | [19] 11.2 µM | [2] 12.6 µM | [6] 8.91 µM | [17] 7.08 µM | [18] 11.2 µM

COCC(=O)Nc1cc(Sc2ccccc2)ccc1N=C(NC(=O)OC)NC(=O)OC
not listed: [19]
inactive: all other assays above

COC(=O)CCC(=O)CN
not listed: [10] | [19] | [20]
inactive: all other assays above
